This note sets out measurements from PubChem BioAssay (Tox21).

Molecules are shown by their SMILES. Values joined by “and” are separate entries in the source; they are usually repeats but may differ in a detail not shown here. Identical values can stand only once. Records with an inconclusive call do not appear. Some structures have more than one record in an assay (separate samples or runs), and their calls can disagree. Active and inactive are the calls of the source. Unless noted, the call rests on the fitted dose curve; in most records, active means well fitted curve in the direction sought with a large enough effect in the repeat runs; inconclusive means weak or mixed curves; inactive means no such curve, though single readings can be large; an effect the other way counts as inactive or inconclusive.

Assay [1] is described as follows: qHTS assay for small molecule agonists of the p53 signaling pathway (AID 651631; calls by dose curve; further: nearly all actives have a fitted effect of over 15% in size; further: potency means the concentration at half of the fitted maximal effect). The essentials: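 HCT-116 p53RE-bla reporter line, 16 h compound treatment at 37 °C, then fluorescence after 2 h with B/G FRET substrate.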
Assay [2] can be described thus: qHTS assay for small molecules that induce genotoxicity in human embryonic kidney cells expressing luciferase-tagged ATAD5 (AID 651632). Further: nearly all actives have a fitted effect of over 15% in size. Further: potency means the concentration at half of the fitted maximal effect. The essentials:
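HEK293T cells carrying luciferase-tagged ATAD5 were given compound or DMSO vehicle and incubated 16 hr at 37C, 5% CO2. Luciferase activity was read after 30 min at room temperature with Amplite; a rise signals genotoxic stress.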
On the technique in general: Quantitative high-throughput screening tests each substance at several concentrations.

Assay [3] is described as follows: qHTS assay for small molecule agonists of the p53 signaling pathway - cell viability (AID 651633; calls by dose curve; further: nearly all actives have a fitted effect of over 30% in size; further: potency means the concentration at half of the fitted maximal effect). In a few lines:
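p53RE-bla cells were treated with compound for 16 hours at 37 C. Cytotoxicity was then measured as CellTiter-Glo luminescence after 30 min at room temperature.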

Assay [4] is described as follows: qHTS assay for small molecules that induce genotoxicity in human embryonic kidney cells expressing luciferase-tagged ATAD5 - cell viability (AID 651634; calls by dose curve; further: nearly all actives have a fitted effect of over 25% in size; further: potency means the concentration at half of the fitted maximal effect). The essentials:
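HEK293T cells carrying luciferase-tagged ATAD5, 2,000 cells/well, exposed to compound for 15.5 hr at 37C. Viability read as live-cell protease activity by CellTiter-Fluor fluorescence after 30 min at 37C.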

A short description of assay [5]: qHTS assay for small molecule disruptors of the mitochondrial membrane potential - cell viability (AID 720634; calls by dose curve; further: nearly all actives have a fitted effect of over 20% in size; further: potency means the concentration at half of the fitted maximal effect). In a few lines:
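HepG2 cells, 2,000 per well, attached overnight, then treated 1 hr at 37 C, 5% CO2. Viability read as ATP by CellTiter-Glo luminescence after 30 min at room temperature. Read in the same wells as the m-MPI membrane-potential dye assay.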

The nature of assay [6]: qHTS assay to test for compound auto fluorescence at 590 nm (red) in HepG2 cells (AID 720674). Further: potency means the concentration at half of the fitted maximal effect. In a few lines: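 HepG2 cells, 2,000 per well in MEM with 10% FBS, attached overnight at 37 C, then got 23 nL compound or DMSO. After 1 hr at 37 C, 5% CO2, red fluorescence was read at 540/590 nm against Rose Bengal sodium as reference.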
The nature of assay [7]: qHTS assay to test for compound auto fluorescence at 535 nm (green) in HepG2 cells (AID 720675). Further: potency means the concentration at half of the fitted maximal effect.
The nature of assay [8]: qHTS assay to test for compound auto fluorescence at 460 nm (blue) in HEK293 cells (AID 720678). The essentials:
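Blue read-out at excitation 405 nm and emission 460 nm follows overnight compound exposure of HEK293 cells at 37C in 5% CO2. Activity is given as auto fluorescence equivalency to triamterene.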

Assay [9] is described as follows: qHTS assay to test for compound auto fluorescence at 590 nm (red) in HEK293 cells (AID 720679). Further: potency means the concentration at half of the fitted maximal effect. In a few lines: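 Red channel, Ex/Em 540/590nm; signal expressed as equivalency to Rose Bengal sodium. HEK293, 2,000 cells/well, 10% dialyzed FBS; 23 nL compound pinned after 4-5 hr attachment; overnight 37C/5% CO2 before reading.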
A short description of assay [10]: qHTS assay for small molecule disruptors of the mitochondrial membrane potential (AID 720635). Further: potency means the concentration at half of the fitted maximal effect. In a few lines:
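HepG2 cells exposed to compound 1 hr at 37C, then Mito-MPS dye 30 min. Ratio read of aggregate (540/590 nm) versus monomer (490/535 nm) fluorescence.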
On the % scale 0 is the no-effect control and ±100 the full control effect; tags describe the fitted curve by direction and shape or compound fluorescence and quenching.

With `Nc1ccc2c(O)cc(S(=O)(=O)O)cc2c1`, the Potency in assay [1] was 4.86 µM (active) and 2.43 µM (active). Also, the Potency entry in [2], in assay [3], in [4], in assay [5], in assay [6] and in assay [7] was “inactive” each time. The Potency entry in assay [9] was “inactive”. For the same molecule, the molecule was called inactive in assay [8].

As to `O=C1OC2(c3ccccc31)c1cc(I)c(O)c(I)c1Oc1c2cc(I)c(O)c1I`, the Potency entry in [1], in assay [2], in assay [3] and in assay [5] was “inactive” each time. Moreover, the Potency is 11.2 µM (active) and 20 µM (active) and 17.8 µM (active) in [6]; 14.1 µM (active) and 10 µM (active) and 17.8 µM (active) in [7]; 17.8 µM [fluorescent] (active) [middle of 4 runs] in assay [9]. For the same molecule, the molecule was classed as inactive in [8].

For `Nc1cc(Cl)c(N)c(Cl)c1`, the Potency entry in assay [1], in assay [2], in [3], in assay [4], in assay [5] and in assay [6] was “inactive” throughout. Moreover, the Potency result in assay [7] and in assay [9] was “inactive” throughout. Further, in [8], the result was inactive.

For `CN(C)C`, the Potency entry in assay [1], in assay [2], in assay [3], in assay [4], in assay [5] and in assay [6] was “inactive” in each case. Also, the Potency entry in assay [7] and in assay [9] was “inactive” in each case. Further, the result in assay [8] was inactive.

Turning to `Cc1ccc(S(=O)(=O)NCl)cc1`, the Potency result in [1], in assay [2], in assay [3], in [4], in assay [5] and in assay [6] was “inactive” in each case. Also, the Potency entry in assay [7] and in assay [9] was “inactive” in each case. The molecule was called inactive in assay [8].

With `C=C[C@@]1(C)CC(=O)[C@]2(O)[C@@]3(C)[C@@H](O)CCC(C)(C)[C@@H]3[C@H](O)[C@H](OC(C)=O)[C@@]2(C)O1`, the Potency entry in [1], in assay [3], in assay [4], in assay [5], in [6] and in assay [7] was “inactive” each time. For the same molecule, the Potency entry in assay [9] was “inactive”. The Potency in [2] is 266 nM (active) and 122 nM (active). For the same molecule, the call in assay [8] was inactive.

Turning to `CCO[Si](CCCNC(N)=O)(OCC)OCC`, the Potency result in [1], in assay [2], in [3], in assay [4], in assay [5] and in assay [6] was “inactive” in each case. In addition, the Potency entry in assay [7] and in assay [9] was “inactive” throughout. Besides, the molecule was called inactive in [8].

For `NC[C@H](O)c1ccc(O)c(O)c1`, the Potency entry in [2], in assay [4], in [5], in [6], in [7] and in [9] was “inactive” each time. Besides, the outcome in assay [8] was inactive.

`Cc1cccc(Nc2ccccc2C(=O)O)c1C`: the Potency result in assay [2], in assay [3], in assay [4], in assay [5], in assay [6] and in assay [7] was “inactive” each time. In addition, the Potency entry in assay [9] is “inactive”. For the same molecule, the result in assay [8] was inactive.

`CCCCCCC(C)O` (stereo not given): the Potency result in assay [2], in assay [3], in [4], in assay [5], in assay [10] and in assay [6] was “inactive” throughout. Further, the Potency entry in [7] and in assay [9] was “inactive” each time. In addition, the molecule was called inactive in assay [8].

Regarding `CCCN1C=CN(C)C1`, the Potency entry in assay [2], in assay [3], in assay [4], in assay [5], in assay [6] and in assay [7] was “inactive” in each case. Besides, the Potency entry in assay [9] is “inactive”. The outcome in assay [8] was inactive.

On to `C=CC(C)(O)CCC=C(C)C` (stereo not given), for which the Potency entry in [2], in assay [3], in assay [4], in [5], in assay [10] and in [6] was “inactive” in each case. Besides, the Potency result in assay [7] and in [9] was “inactive” each time. The outcome in assay [8] was inactive.

In the case of `c1ccc2c(c1)ccc1ncccc12`, the Potency result in assay [2], in assay [4], in [5], in [6], in assay [7] and in assay [9] was “inactive” in each case. Also, in assay [10], the Potency is 27.3 µM (active). Further, the outcome in [8] was inactive.

For `COc1ccc2nc(N)sc2c1`, the Potency result in assay [2], in [4], in assay [5], in assay [10], in [6] and in assay [7] was “inactive” in each case. In addition, in [9], the Potency result was “inactive”. Further, the result in assay [8] was inactive.

Consider `C=C[C@H]1CN2CC[C@H]1C[C@@H]2[C@@H](O)c1ccnc2ccc(OC)cc12`, for which the Potency entry in [2], in [4], in [5], in assay [6], in assay [7] and in assay [9] was “inactive” in each case. Besides, the call in assay [8] was inactive.

On to `CC/C=C\C/C=C\C/C=C\CCCCCCCC(=O)O`, for which the Potency entry in assay [3], in assay [4], in assay [5], in [6], in [7] and in [9] was “inactive” throughout. For the same molecule, the outcome in [8] was inactive.

As for `OCCNCCO`, the Potency entry in assay [2], in assay [4], in [5], in assay [6], in [7] and in [9] was “inactive” throughout. Moreover, the Potency in assay [3] is 19.3 µM (active) and inactive. The molecule was called inactive in assay [8].

As to `Cc1ccc(C(C)(C)C)c(O)c1`, the Potency entry in [2], in assay [3], in [4], in [5], in assay [6] and in [7] was “inactive” each time. Moreover, the Potency entry in [9] is “inactive”. Further, the result in assay [8] was inactive.

`CC1(C)O[C@@H]2C[C@H]3[C@@H]4C[C@H](F)C5=CC(=O)C=C[C@]5(C)[C@@]4(F)[C@@H](O)C[C@]3(C)[C@]2(C(=O)CO)O1`: the Potency result in assay [2], in assay [4], in assay [5], in assay [6], in [7] and in assay [9] was “inactive” in each case. Besides, the molecule was classed as inactive in assay [8].

As to `Oc1ccc(C(c2ccc(O)cc2)C(Cl)(Cl)Cl)cc1`, the Potency entry in [2], in assay [4], in [5], in assay [6], in assay [7] and in assay [9] was “inactive” throughout. The Potency in assay [3] was 68.3 µM (active); in assay [10], 6.09 µM (active) and 6.86 µM (active). Moreover, in assay [8], the molecule was called inactive.

Consider `C=C[C@H]1CN2CC[C@H]1C[C@H]2[C@H](O)c1ccnc2ccc(OC)cc12`, for which the Potency result in assay [2], in [4], in assay [5], in assay [6], in assay [7] and in [9] was “inactive” in each case. Besides, the molecule was classed as inactive in assay [8].

`O=Cc1ccccc1C=O`: the Potency in assay [2] was 11.9 µM (active); in [3], 11.9 µM (active) and 12.2 µM (active); in assay [4], 21.1 µM (active); in assay [5], “inactive and 61.1 µM (active)”. Further, the Potency result in assay [6], in [7] and in assay [9] was “inactive” each time. Besides, in assay [8], the call was inactive.

For the molecule `CC[C@]12CCCN3CCc4c(n(c5ccccc45)[C@@](O)(C(=O)OC)C1)[C@@H]32`, the Potency result in assay [2], in assay [3], in [4], in assay [5], in assay [6] and in [7] was “inactive” in each case. Further, the Potency entry in [9] is “inactive”. In addition, the molecule was classed as inactive in assay [8].

In the case of `CC(=O)O[C@]1(C(C)=O)CC[C@H]2[C@@H]3C=C(C)C4=CC(=O)CC[C@]4(C)[C@H]3CC[C@@]21C`, the Potency entry in assay [2], in assay [3], in assay [4], in assay [5], in assay [6] and in [7] was “inactive” each time. Further, in assay [9], the Potency entry is “inactive”. Further, the molecule was classed as inactive in assay [8].

On to `CC(=O)[C@H]1CC[C@H]2[C@@H]3CC=C4C[C@@H](O)CC[C@]4(C)[C@H]3CC[C@]12C`, for which the Potency entry in assay [2], in assay [3], in assay [4], in assay [5], in assay [6] and in [7] was “inactive” throughout. For the same molecule, in [9], the Potency result was “inactive”. In addition, the result in assay [8] was inactive.

Turning to `COc1ccc(-c2coc3cc(O)cc(O)c3c2=O)cc1`, the Potency in assay [2] is 1.38 µM (active) and 3.86 µM (active); in assay [5], 4.9 µM (active) and 13.7 µM (active); in [10], 3.09 µM (active) and 6.86 µM (active). Further, the Potency result in assay [3], in assay [4], in assay [6], in assay [7] and in assay [9] was “inactive” in each case. Moreover, the molecule was classed as inactive in assay [8].

As for `CC(=O)O[C@]1(C(C)=O)CC[C@H]2[C@@H]3C=C(Cl)C4=CC(=O)CC[C@]4(C)[C@H]3CC[C@@]21C`, the Potency entry in assay [2], in assay [4], in assay [5], in assay [6], in assay [7] and in assay [9] was “inactive” each time. The outcome in assay [8] was inactive.
